Bioassay records as filed in PubChem.
BAZ2B block – inhibitors of human BAZ2B bromodomain; hit rate 4.4% among 360,000; Q9UIF8; Potency, µM (highest dose often 114 µM), without a hit: top-dose activity change, negative = inhibition, hits mostly inhibitors; AID 504333; AlphaScreen BAZ2B-H3K14Ac peptide displacement; note: % is set by controls: 0 for no effect and ±100 for the full control effect; nearly all actives have a fitted effect of over 60% in size
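AlphaScreen displacement of biotin-H3(5-23)K14Ac peptide (50 nM final) from BAZ2B (50 nM final) in PBS pH 7.4, 0.01% Tween-20; complex preformed 30 min RT, then compounds (top 110 uM) 30 min RT, beads 20 min dark.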
PLK1 PBD block – PLK1 (human) polo-box domain binding inhibition | P53350 | Plk1 PBD binding of FITC phosphopeptide, fluorescence polarization | Potency, µM, for the others: max response, negative = inhibition, hits mostly inhibitors | hit rate 2.8% among 360,000 | AID 720504; note: series mostly up to about 57 µM; % is set by controls: 0 for no effect and ±100 for the full control effect; nearly all actives have a fitted effect of over 65% in size
Target sequence (P53350 whole entry, looked up, the tested form may be a part): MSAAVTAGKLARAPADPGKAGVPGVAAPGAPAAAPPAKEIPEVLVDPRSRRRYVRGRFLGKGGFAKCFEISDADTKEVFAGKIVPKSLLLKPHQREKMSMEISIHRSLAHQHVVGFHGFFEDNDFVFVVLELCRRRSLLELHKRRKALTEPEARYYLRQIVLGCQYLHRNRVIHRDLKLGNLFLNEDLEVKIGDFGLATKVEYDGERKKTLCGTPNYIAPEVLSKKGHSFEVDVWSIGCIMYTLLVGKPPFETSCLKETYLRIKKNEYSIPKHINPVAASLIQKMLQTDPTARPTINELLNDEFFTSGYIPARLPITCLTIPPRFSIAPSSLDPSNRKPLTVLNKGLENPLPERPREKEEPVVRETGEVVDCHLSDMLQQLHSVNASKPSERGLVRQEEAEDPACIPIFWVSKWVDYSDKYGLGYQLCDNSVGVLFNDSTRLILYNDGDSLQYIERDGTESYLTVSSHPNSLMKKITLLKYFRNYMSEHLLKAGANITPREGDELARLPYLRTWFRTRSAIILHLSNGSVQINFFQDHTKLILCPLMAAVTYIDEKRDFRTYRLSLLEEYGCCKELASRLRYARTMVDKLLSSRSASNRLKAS
HP1b chromo inh – inhibitors of HP1-beta chromodomain binding to methylated histone tails; P83916; AlphaScreen HP1-beta / biotin-H3K9me3 peptide binding; Potency, µM (highest dose often 114 µM), without a hit: top-dose activity change, negative = inhibition, usual class: inhibitors; hit rate 0.56% among 390,000; AID 540317; note: nearly all actives have a fitted effect of over 70% in size
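Compound inhibition of the preformed complex between 50 nM HP1-beta and 50 nM biotinylated H3K9me3 peptide was read by AlphaScreen. Buffer was PBS pH 7.4 with 0.01% Tween-20. Incubations ran 30 min at room temperature, with 10 ug/mL donor/acceptor beads.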
G9a inh – blocks human histone lysine methyltransferase G9a; Q96KQ7; Potency, µM (highest dose often 102 µM), without a hit: top-dose activity, negative = inhibition, actives largely listed as inhibitors; AID 504332; G9a H3K9 monomethylation, AlphaScreen, 2 h; hit rate 8.8% among 350,000; note: % is set by controls: 0 for no effect and ±100 for the full control effect; nearly all actives have a fitted effect of over 75% in size
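G9a (20 nM) preincubated 15 min RT with compounds, then 500 nM biotinylated H3K9 peptide and 20 uM SAM added; 2 h RT reaction. Monomethyl-H3K9 product detected by AlphaScreen with anti-H3K9me1 antibody, streptavidin donor and anti-rabbit IgG acceptor beads.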
JMJD2A Tudor inh – blocks the human JMJD2A Tudor domain; AlphaScreen JMJD2A-Tudor / H3K4me3 peptide binding; Potency, µM (series often up to 114 µM), inactives show at the highest dose activity change, negative = inhibition, usual class: inhibitors; hit rate 4.4% among 390,000; AID 504339; note: % is set by controls: 0 for no effect and ±100 for the full control effect; nearly all actives have a fitted effect of over 50% in size
Sfp inh – Sfp phosphopantetheinyl transferase inhibition; Biochemical Sfp PPTase activity, qHTS; Q9F4F7; hit rate 3.5% among 310,000; Potency, µM, for inactives: largest response in the series, negative = inhibition, actives largely listed as inhibitors;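 note: the enzyme is Sfp with the accession as filed and its product quenches rhodamine fluorescence; 0% = enzyme reaction without inhibitor and -100% = no enzyme wells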
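Step 1, compound plus 15 nM Sfp-PPTase, 15 min, room temperature. Step 2, add rhodamine-CoA (5 uM) and BHQ-2-YbbR (12.5 uM). Step 3, read 525/598 nm fluorescence at 0 and 30 min.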
An asterisk follows results filed as active; ? = inconclusive; / = no result shown; [ ] = remark or other dose. In the library only some 12% were active in any assay of this set; here they are far more common. Calls come from the whole dose curve; as a rule, active = well fitted curve in the direction sought with a large enough effect; inconclusive = small, poorly fitted or top-dose-only effect, or another doubt; inactive = no such curve, though single readings can be large; an effect the other way counts as inactive or inconclusive. Potency is the fitted concentration of half-maximal effect.

SMILES	BAZ2B block	PLK1 PBD block	HP1b chromo inh	G9a inh	JMJD2A Tudor inh	Sfp inh
Cc1c(CNC(C)CCc2ccccc2)c(C(=O)O)c(C)n1Cc1ccc(F)cc1Cl (centres undefined)	-23.0%	/	25.5%	-1.2%[59 µM]	-22.5%	/
Cn1nnc2c(N3CCN(Cc4ccccc4)CC3)ncnc21	/	/	39.4%	/	-10.2%	/
COc1cccc(N2CCN(C(=O)c3ccc(NC(=O)c4nsc5ccccc45)cc3)CC2)c1	-12.7%	/	1.3%[57 µM]	-28.9%[59 µM]	-35.1%	/
Cc1nn(-c2ccccc2)c(OC(=O)C(C)C)c1Sc1ccc(Cl)cc1	-2.9%	/	4.2%	4.47µM*	-33.1%	/
CN(C)c1ccc(C(CNC(=O)c2ccccc2)c2c[nH]c3ccccc23)cc1 (centres undefined)	14.1µM*	?	39.8µM*	8.91µM*	?	30.8%
Cc1cccc(CSc2nc(-c3cccs3)ccc2C#N)c1	115.5%	/	132.7%	227.8%[59 µM]	120.1%	/
COc1ccc(-c2nc(CSCC(=O)N3CCc4ccccc4C3)c(C)o2)cc1OC	-6.0%	?	11.3%	35.5µM*	?	-19.7%
Cc1cnc(C(=O)OCC(=O)Nc2oc(-c3ccccc3)c(-c3ccccc3)c2C#N)cn1	-56.8%	?	-11.3%	50.1µM*	56.2µM*	16.9%
CN1CCN(CCCNC(=O)c2ccc(/C=C3\Sc4ccccc4N(Cc4ccc(F)cc4)C3=O)cc2)CC1	?	-0.6%	-15.0%	?	?	44.7µM*
O=C1CCCc2c1cc(C(=O)NC1CCSC1=O)c(=O)n2-c1ccccc1 (centres undefined)	-3.7%	-0.2%	17.5%	?	-5.2%	50.1µM*
CCc1ccccc1Nc1nc(N)nc(CSCC(=O)c2cc(C)n(C)c2C)n1	56.2µM*	-13.2%	-13.9%	?	?	-19.3%
COc1ccc(CN2CCN(C3CCC3)CC2CCO)cc1C (centres undefined)	-2.2%	2.7%	44.8%	/	-7.3%	2.2%
O=C(Nc1ccccc1OC(F)F)c1cccc(S(=O)(=O)N2CCCC2)c1	?	16.8µM*	22.3%	-3.0%	?	-2.3%
Cn1c(=O)c2c(c3ccccc31)OC(=O)CC2c1cccc(F)c1 (centres undefined)	-4.0%	/	36.0%	3.6%[59 µM]	-2.6%	/
Cc1[nH]n(C(N)=S)c(=O)c1N=Nc1ccc(S(=O)(=O)N2CCCCCC2)cc1	?	-29.4%	?	-21.2%[59 µM]	?	6.1%
Cc1ccc(-n2c(=O)[nH]c3cc(C(=O)NCCc4ccccc4)ccc3c2=O)cc1	0.1%	/	11.4%	9.1%[59 µM]	-16.0%	/
N[C@@H](Cc1ccccc1)C(=O)O	/	/	/	-33.5%[12.7 µM]	/	24.5%
COc1ccccc1N1CCN(C(=O)c2cnn(C(C)(C)C)c2C2CCN(C(=O)OC(C)(C)C)CC2)CC1	7.1%[57.1 µM]	/	39.1%	-6.9%[59 µM]	-11.7%	/
CCCCN1C(=O)C(NC(C)=O)c2ccccc21 (centres undefined)	-5.0%	-2.9%	28.7%	22.4µM*	-17.3%	?
CCC(C)NC(=O)C(NS(=O)(=O)c1ccc2c(c1)c(=O)n(C)c(=O)n2C)c1ccccc1 (centres undefined)	13.0%	6.6%	20.3%	-17.2%	-17.2%	-0.3%
O=C(Nc1nnc(Cc2ccccc2)s1)C1CCN(C(=O)c2ccco2)CC1	-13.1%	26.7µM*	?	10µM*	-20.5%	50.1µM*
COCCCNC(=S)NNC(=S)Nc1ccccc1	-4.3%	-11.0%	-17.7%	/	1.58µM*	44.7µM*
CCCN1CCC(NC(=O)CC2C(=O)NCCN2Cc2ccccc2C)CC1 (centres undefined)	-17.6%	-19.8%	35.0%	2.6%	-11.9%	13.6%
O=C(NC(=S)NNC(=O)[C@H]1C[C@@H]1c1ccccc1)c1cccc(F)c1	0.5%	-3.7%	1.9%	15.8µM*	-10.3%	31.6µM*
N#C/C(=C\c1cccc([N+](=O)[O-])c1)C(=O)NCc1cccnc1	-29.0%	-17.8%	39.8%	-2.4%[59 µM]	-10.6%	?
SMILES	BAZ2B block	PLK1 PBD block	HP1b chromo inh	G9a inh	JMJD2A Tudor inh	Sfp inh
Cn1c(CCC(=O)Nc2cc(S(C)(=O)=O)ccc2Cl)nc2cc(S(=O)(=O)N3CCOCC3)ccc21	79.4µM*	?	6.1%	10µM*	-13.8%	/
CCOC(=O)C1=C(C)N(CCCC(=O)O)C(=O)NC1c1ccc([N+](=O)[O-])cc1 (centres undefined)	3.3%	-3.0%	36.7%	-43.0%	-8.7%	-16.1%
CCOC(=O)N1CCN(c2nc(-c3ccccc3)c3ccccc3n2)CC1	192.1%	-12.0%	225.4%	182.3%	117.4%	-17.9%
CCn1c(SCC(=O)Nc2oc(-c3ccccc3)c(-c3ccccc3)c2C#N)nnc1-c1ccco1	-35.7%	-20.0%	-11.6%	?	?	10.2%
CC1CC(C)CN(C(=O)c2ccc3c(c2)N(Cc2ccccc2)CCS3)C1 (centres undefined)	?	-20.9%	11.1%	39.8µM*	?	?
COc1ccccc1C(=O)NC(=O)COC(=O)CNC(=O)c1ccc(Cl)cc1Cl	6.4%	-0.9%	40.9%	50.1µM*	2.8%	/
COc1ccc(-n2cc(CNCCCn3ccnc3)c(-c3cccc(F)c3)n2)cc1	?	-4.0%	6.8%	1.5%[0.501 µM]	?	-19.4%
COc1ccc(/C=C2\Sc3ccc(C(=O)NCC4CCCO4)cc3N(C)C2=O)cc1 (centres undefined)	-36.9%	?	-4.3%	12.6µM*	?	50.1µM*
CCOc1ccc(CNC(=O)c2ccccc2NC(=O)c2nsc3ccccc23)cc1	-4.2%	/	9.8%[57 µM]	-4.6%[59 µM]	-6.5%	/
CCCCN1CCCc2cc(CN(CCCN3CCOCC3)C(=O)Nc3ccc(OCC)cc3)ccc21	-26.3%	/	?	?	12.6µM*	/
O=C(C1CCCN(S(=O)(=O)c2ccc(Br)s2)C1)N1CCN(c2ccc(F)cc2)CC1 (centres undefined)	-21.1%	/	1.7%	?	-27.7%	/
CC(=O)N[C@@H](Cc1ccc(O)cc1)C(=O)N[C@H](C(=O)N[C@@H](C)C(=O)N[C@H](C#N)CC(=O)O)C(C)C	-3.3%	/	/	8.0%[12.7 µM]	/	/
COC(=O)C1=C(C)N(Cc2ccccc2)C(=NCC(C)C)N[C@H]1c1cccc(F)c1	?	-14.8%	11.4%	2.0%[12.7 µM]	25.1µM*	-5.4%
O=C(/C=C/c1ccc(Cl)cc1)NC(=S)Nc1ccc(N2CCOCC2)c(Cl)c1	5.0%	18.9µM*	?	22.4µM*	?	?
CC(NS(=O)(=O)c1ccc2c(c1)c(=O)n(C)c(=O)n2C)C(=O)NC1CCCCC1 (centres undefined)	-14.5%	26.7µM*	6.6%	/	-16.9%	11.0%
Cc1cc(C)c2c(=O)n(CC(=O)Nc3ccc(Cl)cc3)sc2n1	39.8µM*	1.34µM*	7.94µM*	0.0891µM*	1.12µM*	3.55µM*
Cc1ccc(OCCCc2c(C)n[nH]c2C)cc1	?	2.3%	26.0%	?	-17.2%	-8.4%
COc1ccc(-c2nc(CS(=O)CC(=O)NC3CCCc4ccccc43)c(C)o2)cc1OC (centres undefined)	-25.3%	-9.2%	28.2%	?	-7.5%	7.0%
O=c1c2cc(O)c(O)cc2oc2cc(O)c(C3OC(CO)C(O)C(O)C3O)c(O)c12 (centres undefined)	12.6µM*	0.5%	?	2.82µM*	7.94µM*	-60.8%
